In PubChem BioAssay:
Records with an inconclusive call do not appear. Calls of active or inactive are those of the source.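 How the source made its calls, unless noted: active means GFP signal, as percent of the solvent control, above the screen mean plus 3 SD, about 149; inconclusive means no reading because the compound's own fluorescence upset strain identification; inactive means the rest.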

Key:
[1] = rapamycin-like changes in RPL19A-GFP expression – cell-based, S. cerevisiae, multiplex flow cytometry, primary screen (AID 1862; in the data active means percent of DMSO control GFP below about 86%;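 further: lower values mimic rapamycin by blocking the RPL19A rise seen in DMSO cells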); conditions: S. cerevisiae RPL19A-GFP strain, flow cytometry fluorescence, 3 h; at 10 µM; stronger effect = lower value
[2] = TOR pathway GLN3 branch reporter MEP2-GFP changes – S. cerevisiae, multiplex flow cytometry, primary screen (AID 1867;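 active means GFP response, as percent of the DMSO control, above the screen-wide mean plus 3 SD, about 139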;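 further: median GFP channel fluorescence of barcode-gated MEP2-GFP cells measured by flow cytometry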); conditions: S. cerevisiae MEP2-GFP strain, 3 h, at 10 µM, stronger effect = higher value, 100% means same as DMSO wells
[3] = TOR pathway RTG branch CIT2 reporter changes – S. cerevisiae, GFP fusion, multiplex flow cytometry, primary screen (AID 1870;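 active means percent response above a set limit, the screen-wide mean plus 3 SD, cut at about 130% in these data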;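 further: barcoded CIT2-GFP strain pooled with four other GFP strains with rapamycin as positive control; median GFP fluorescence per well over plate mean of DMSO wells so 100% = DMSO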); conditions: S. cerevisiae CIT2-GFP expression, 3 h, at 10 µM, stronger effect = higher value
[4] = TOR pathway LAP4-GFP level changes – S. cerevisiae, multiplex flow cytometry, primary screen (AID 1873); conditions: S. cerevisiae LAP4-GFP expression, 3 h, at 10 µM, stronger effect = higher value
[5] = yeast AGP1-GFP level changes, GLN3 branch – cell-based, multiplex flow cytometry, S. cerevisiae, primary screen (AID 1887;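 active means GFP signal above the screen-wide mean plus 3 SD, that is over about 124.5% of the solvent control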;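 further: AGP1-GFP fusion strain of S. cerevisiae within a five-strain barcoded multiplex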); conditions: 3 h, at 10 µM, stronger effect = higher value
[6] = reduced mouse 2C T cell binding to pMHC/ICAM-1 vesicles – MLPCN validation set, flow cytometry, LFA-1/ICAM-1 modulator project, pilot screen (AID 2523;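 active means response below a set limit, under 55% cells CD8-positive and vesicle-bound, and CD8 cells' 90th-percentile brightness under 279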;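 on vesicle binding response: mean PE anti-B7-1 fluorescence of CD8+ cells relative to row control; 100% = QL9-loaded vesicles with DMSO vehicle in the same plate row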); conditions: 2C mouse CD8+ T cells, at 7 µM, stronger effect = lower value; double positive events: measured here: CD8+/vesicle+ event percentage
[7] = target: Integrin beta-1 (Homo sapiens) + Integrin alpha-4 (Homo sapiens) (UniProt P13612+P05556); assay: alpha4beta1 integrin LIBS antibody binding reduction – U937 cells, HUTS-21 mAb, flow cytometry, validation set, VLA-4 allosteric modulator project, pilot screen (AID 2674;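 active means inhibition above 50%, about 3 SD of the validation set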;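 further: antibody binding induced by the VLA-4 ligand LDV present at three times its Kd; 0% = LDV ligand with antibody and no compound and 100% = antibody without LDV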); conditions: HUTS-21 LIBS mAb binding, at 6.7 µM, stronger effect = higher value, binding induced by LDV ligand
[8] = calorie-restriction mimetic ROS inhibitors, yeast – validation compound set, pilot screen (AID 2706;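 active means superoxide response below 65% of plate, a cut near 3 SD across the whole screen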;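 further: yeast exposed to compound for one week at 30 degrees C before staining; 100% = mean of all compound wells on the same plate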); conditions: S. cerevisiae aging, superoxide DHE fluorescence; at 10 µM, stronger effect = lower value
[9] = target: Beta-adrenergic receptor kinase 1 (Homo sapiens) (UniProt P25098); assay: GRK2 binders displacing RNA aptamer, biochemical, validation, human GRK2, bead flow cytometry (AID 488806;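 active means aptamer binding inhibition above 30%, about 3 SD of noise from non-fluorescent compounds; inactive means inhibition at or below 30%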); conditions: bead-bound GRK2, FAM-aptamer displacement, at 10 µM, stronger effect = higher value
[10] = target: AP-2 complex subunit beta (Homo sapiens) (UniProt P63010); assay: beta-arrestin/AP2 interaction blockers – biochemical, validation set, GST-AP2 beads, flow cytometry, pilot screen (AID 504541;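 active means inhibition above 54%, about 3 SD of non-fluorescent compounds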;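 further: AP2 carries R879A mutation and is captured from E. coli lysate; bead-bound FITC arrestin peptide fluorescence measuring arrestin peptide binding to AP2; 0% = DMSO wells and 100% = excess unlabeled arrestin peptide control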); conditions: FITC arrestin peptide, at 10 µM, stronger effect = higher value, AP2 beta2 appendage fragment, R879A mutant
[11] = cytosolic pH regulators acting via V-ATPase – S. cerevisiae, pHLuorin, HTS validation (AID 504600; in the data active means response above about 15%;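 further: plate controls were DMSO for no effect and reference compound for full effect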); conditions: V-ATPase proton transport, at 10 µM, stronger effect = higher value
[12] = tested on: anti-desmoglein-3 scFv antibody binding to human DSG3; assay: blockers of pathogenic pemphigus antibody–desmoglein-3 binding – biochemical, validation compound set, bead-based, flow cytometry, pilot screen (AID 588368;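 active means binding below the plate cutoff, the plate median minus 3 SD, with a reading above zero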;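 further: signal is the median channel fluorescence of bead-bound GFP antibody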); conditions: Protein G beads, DSG3-Fc, scFv-GFP binding, at 10 µM, stronger effect = lower value
[13] = Nile Red efflux blockade in pump-expressing yeast – validation compound set, multiplex, phenotypic, pilot screen (AID 588506;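 active means efflux inhibition above 0.42, the validation set average plus 4 SD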;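 further: Nile Red retained in cells so higher fluorescence means more efflux inhibition; 0 = negative control wells and 1 = enniatin B 25 µM full block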); conditions: S. cerevisiae pump-expressing triplex, Nile Red efflux flow cytometry; at 10 µM; stronger effect = higher value; the pumps come from Candida albicans
[14] = target: ATP-binding cassette sub-family B member 6 (Homo sapiens) (UniProt Q9NP58); assay: blockers of ABCB6-driven porphyrin uptake – K562-ABCB6 cells, flow cytometry, validation set, pilot screen (AID 588550;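 active means inhibition above the screen-wide mean plus 3 SD, about 51%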;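 further: 0% = DMSO wells and 100% = benzethonium chloride 70 µM positive control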); conditions: K562-ABCB6 porphyrin accumulation, 1 h, at 10 µM, stronger effect = higher value
[15] = AML differentiation inducers, ER-HoxA9 marrow cells – cell-based, GFP/MAC1 double positive, flow cytometry, validation set, primary screen (AID 588685;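 active means differentiation response of at least 50%, scaled between solvent and reference control, from cells with both markers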;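 further: compound exposure lasts four days before antibody staining and flow analysis; 0% = DMSO wells and 100% = 5 µM fulvestrant positive control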); conditions: stronger effect = higher value, normalized: vehicle 0, fulvestrant 100

Sequence of AP-2 complex subunit beta (Homo sapiens) (P63010 whole entry, looked up, the tested form may be a part, one chain of several): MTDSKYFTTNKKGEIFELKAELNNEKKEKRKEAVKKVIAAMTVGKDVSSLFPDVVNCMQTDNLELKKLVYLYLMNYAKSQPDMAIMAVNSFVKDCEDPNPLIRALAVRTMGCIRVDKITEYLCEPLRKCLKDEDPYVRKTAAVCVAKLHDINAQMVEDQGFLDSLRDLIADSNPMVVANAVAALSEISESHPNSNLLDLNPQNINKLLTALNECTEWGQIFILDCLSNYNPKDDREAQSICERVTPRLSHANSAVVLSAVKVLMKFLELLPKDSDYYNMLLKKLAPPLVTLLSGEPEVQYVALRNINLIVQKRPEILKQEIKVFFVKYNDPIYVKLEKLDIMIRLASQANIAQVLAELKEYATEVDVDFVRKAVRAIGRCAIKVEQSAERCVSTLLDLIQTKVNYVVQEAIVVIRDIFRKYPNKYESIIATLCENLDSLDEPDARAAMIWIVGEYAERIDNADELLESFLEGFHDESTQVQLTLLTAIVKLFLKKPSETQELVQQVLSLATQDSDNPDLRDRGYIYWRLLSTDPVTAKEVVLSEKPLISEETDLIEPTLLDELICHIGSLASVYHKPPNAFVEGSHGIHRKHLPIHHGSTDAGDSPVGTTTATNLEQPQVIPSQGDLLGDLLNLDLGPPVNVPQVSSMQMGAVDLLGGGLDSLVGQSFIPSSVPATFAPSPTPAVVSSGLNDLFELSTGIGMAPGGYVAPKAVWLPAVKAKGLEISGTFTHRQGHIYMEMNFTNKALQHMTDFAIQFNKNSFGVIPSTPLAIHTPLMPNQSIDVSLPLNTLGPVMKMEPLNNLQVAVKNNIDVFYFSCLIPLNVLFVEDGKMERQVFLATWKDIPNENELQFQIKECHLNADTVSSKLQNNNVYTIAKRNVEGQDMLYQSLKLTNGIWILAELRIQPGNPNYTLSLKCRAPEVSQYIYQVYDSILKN
Sequence of ATP-binding cassette sub-family B member 6 (Homo sapiens) (Q9NP58 whole entry, looked up): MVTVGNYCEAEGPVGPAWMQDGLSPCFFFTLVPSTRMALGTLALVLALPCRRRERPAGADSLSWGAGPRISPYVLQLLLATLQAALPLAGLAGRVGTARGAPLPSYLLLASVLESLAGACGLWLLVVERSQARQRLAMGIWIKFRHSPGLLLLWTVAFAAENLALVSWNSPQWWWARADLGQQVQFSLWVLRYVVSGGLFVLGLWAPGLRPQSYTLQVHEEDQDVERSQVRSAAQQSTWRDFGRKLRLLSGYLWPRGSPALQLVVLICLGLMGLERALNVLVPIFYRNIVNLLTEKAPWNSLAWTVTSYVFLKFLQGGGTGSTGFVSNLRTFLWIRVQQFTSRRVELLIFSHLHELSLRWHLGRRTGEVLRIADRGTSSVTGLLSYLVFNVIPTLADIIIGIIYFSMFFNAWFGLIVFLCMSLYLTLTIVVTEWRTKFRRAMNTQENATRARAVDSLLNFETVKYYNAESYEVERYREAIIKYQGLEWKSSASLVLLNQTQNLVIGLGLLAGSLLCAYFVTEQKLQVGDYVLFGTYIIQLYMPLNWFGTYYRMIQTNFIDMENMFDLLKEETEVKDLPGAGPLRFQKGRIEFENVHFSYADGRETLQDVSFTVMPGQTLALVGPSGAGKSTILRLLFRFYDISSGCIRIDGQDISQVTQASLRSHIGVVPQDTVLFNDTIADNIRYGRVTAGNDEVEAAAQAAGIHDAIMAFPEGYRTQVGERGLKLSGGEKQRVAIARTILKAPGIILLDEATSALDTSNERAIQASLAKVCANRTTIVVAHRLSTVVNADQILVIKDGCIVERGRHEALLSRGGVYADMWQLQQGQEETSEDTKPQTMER
Sequence of Beta-adrenergic receptor kinase 1 (Homo sapiens) (P25098 whole entry, looked up): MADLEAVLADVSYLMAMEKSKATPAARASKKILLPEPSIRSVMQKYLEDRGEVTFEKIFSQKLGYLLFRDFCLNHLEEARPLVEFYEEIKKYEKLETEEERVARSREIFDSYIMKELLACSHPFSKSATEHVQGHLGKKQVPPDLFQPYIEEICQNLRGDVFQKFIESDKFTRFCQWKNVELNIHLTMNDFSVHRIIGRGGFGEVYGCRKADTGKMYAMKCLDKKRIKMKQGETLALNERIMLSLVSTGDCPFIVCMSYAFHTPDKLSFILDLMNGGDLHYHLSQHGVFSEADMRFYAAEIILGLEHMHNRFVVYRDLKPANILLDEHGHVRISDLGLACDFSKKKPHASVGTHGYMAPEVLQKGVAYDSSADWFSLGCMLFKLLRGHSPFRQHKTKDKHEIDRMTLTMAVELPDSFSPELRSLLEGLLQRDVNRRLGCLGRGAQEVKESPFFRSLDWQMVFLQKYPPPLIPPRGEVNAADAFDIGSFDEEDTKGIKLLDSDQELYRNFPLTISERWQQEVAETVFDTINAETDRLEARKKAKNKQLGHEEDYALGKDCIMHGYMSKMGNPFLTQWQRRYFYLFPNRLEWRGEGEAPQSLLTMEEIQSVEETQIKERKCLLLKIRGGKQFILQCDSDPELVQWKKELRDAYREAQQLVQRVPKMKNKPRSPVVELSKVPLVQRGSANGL
Sequence of Integrin beta-1 (Homo sapiens) + Integrin alpha-4 (Homo sapiens) (P05556 whole entry, looked up): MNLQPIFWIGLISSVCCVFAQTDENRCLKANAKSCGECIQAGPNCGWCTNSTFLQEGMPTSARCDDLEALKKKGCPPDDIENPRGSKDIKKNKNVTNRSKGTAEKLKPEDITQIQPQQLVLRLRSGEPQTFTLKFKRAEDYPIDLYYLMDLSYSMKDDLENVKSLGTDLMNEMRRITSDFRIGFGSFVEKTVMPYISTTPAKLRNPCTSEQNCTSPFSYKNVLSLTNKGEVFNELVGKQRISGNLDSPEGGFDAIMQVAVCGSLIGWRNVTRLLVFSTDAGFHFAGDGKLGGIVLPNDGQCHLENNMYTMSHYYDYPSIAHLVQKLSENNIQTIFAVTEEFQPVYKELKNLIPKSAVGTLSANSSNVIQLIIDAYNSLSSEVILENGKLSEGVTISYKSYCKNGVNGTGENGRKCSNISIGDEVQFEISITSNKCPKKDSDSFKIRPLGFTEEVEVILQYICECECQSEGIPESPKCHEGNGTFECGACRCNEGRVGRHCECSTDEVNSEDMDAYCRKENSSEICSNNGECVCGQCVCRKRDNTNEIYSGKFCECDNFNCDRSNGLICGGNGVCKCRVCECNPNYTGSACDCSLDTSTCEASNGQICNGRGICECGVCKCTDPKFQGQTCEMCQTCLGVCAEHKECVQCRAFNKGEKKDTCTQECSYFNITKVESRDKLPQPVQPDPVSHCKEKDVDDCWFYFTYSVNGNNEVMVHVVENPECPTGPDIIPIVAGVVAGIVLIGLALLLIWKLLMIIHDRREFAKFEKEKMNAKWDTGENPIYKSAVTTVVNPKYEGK
Sequence of Integrin beta-1 (Homo sapiens) + Integrin alpha-4 (Homo sapiens) (P13612 whole entry, looked up): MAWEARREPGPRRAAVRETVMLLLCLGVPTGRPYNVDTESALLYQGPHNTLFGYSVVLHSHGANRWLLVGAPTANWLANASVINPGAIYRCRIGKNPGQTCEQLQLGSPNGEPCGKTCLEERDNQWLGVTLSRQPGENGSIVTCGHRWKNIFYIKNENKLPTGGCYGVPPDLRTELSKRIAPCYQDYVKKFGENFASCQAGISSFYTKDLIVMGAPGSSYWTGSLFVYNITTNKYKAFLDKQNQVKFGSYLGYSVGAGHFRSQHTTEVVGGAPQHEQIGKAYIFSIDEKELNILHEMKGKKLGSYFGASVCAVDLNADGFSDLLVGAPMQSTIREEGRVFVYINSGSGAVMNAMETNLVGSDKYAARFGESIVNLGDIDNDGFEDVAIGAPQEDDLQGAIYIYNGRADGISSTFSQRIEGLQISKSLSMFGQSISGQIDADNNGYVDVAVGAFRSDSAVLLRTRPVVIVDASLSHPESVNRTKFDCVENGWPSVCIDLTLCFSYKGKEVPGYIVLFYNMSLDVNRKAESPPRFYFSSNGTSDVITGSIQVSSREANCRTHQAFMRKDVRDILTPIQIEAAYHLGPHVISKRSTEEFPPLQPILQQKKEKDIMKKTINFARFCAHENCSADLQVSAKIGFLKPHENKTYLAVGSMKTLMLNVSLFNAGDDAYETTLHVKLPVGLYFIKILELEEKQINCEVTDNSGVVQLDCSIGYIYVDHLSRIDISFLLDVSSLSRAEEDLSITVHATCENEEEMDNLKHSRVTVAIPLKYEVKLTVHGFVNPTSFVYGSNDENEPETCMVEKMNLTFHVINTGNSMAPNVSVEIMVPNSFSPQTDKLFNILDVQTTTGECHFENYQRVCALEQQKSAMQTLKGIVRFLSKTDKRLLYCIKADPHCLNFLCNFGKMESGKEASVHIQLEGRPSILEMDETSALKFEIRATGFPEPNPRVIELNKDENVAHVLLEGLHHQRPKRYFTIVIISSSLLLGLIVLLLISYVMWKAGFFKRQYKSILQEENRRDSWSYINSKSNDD

Row | SMILES | percent of DMSO control GFP [1] | GFP response vs DMSO [2] | percent response of DMSO control [3] | GFP response vs DMSO [4] | GFP response, % of DMSO [5] | double positive events [6] [%] | vesicle binding response [6] | inhibition [7] | superoxide response (% of plate) [8] | aptamer binding inhibition [9] | inhibition [10] | response [11] | binding (% of control) [12] | efflux inhibition (fraction of control) [13] | inhibition [14] | differentiation response [15]
1 | CC(O)Cn1cnc2c1c(=O)n(C)c(=O)n2C (stereo not given) | 95.1% (inactive) | 93.8% (inactive) | 111% (inactive) | 94.3% (inactive) | 98.7% (inactive) | 50 | 150% (inactive) | 4.42% (inactive) | 105% (inactive) | 0% (inactive) | -14.4% (inactive) | 0.41% (inactive) | 101% (inactive) | -0.24 (inactive) | 4% (inactive) | -14.7% (inactive)
2 | COc1c(C)cc(C(=O)C2CCCN(Cc3ccc(Oc4ncccn4)cc3)C2)cc1C (stereo not given) | 99.5% (inactive) | 107% (inactive) | 112% (inactive) | 103% (inactive) | 103% (inactive) | 56.4 | 202% (inactive) | -4.9% (inactive) | 99.2% (inactive) | 0% (inactive) | 4.02% (inactive) | 0.79% (inactive) | 101% (inactive) | -0.01 (inactive) | 5% (inactive) | -30.9% (inactive)
3 | COc1cc2c(cc1OC)C(c1cc3ccccc3oc1=O)=NC(C)(C)C2 | 101% (inactive) | 103% (inactive) | 107% (inactive) | 96.4% (inactive) | 100% (inactive) | 46.8 | 137% (inactive) | 10.9% (inactive) | 117% (inactive) | 3% (inactive) | -0.33% (inactive) | 2.07% (inactive) | 98.7% (inactive) | 0.1 (inactive) | 10% (inactive) | -13.1% (inactive)
4 | CC(=O)O[C@H]1CSC[C@H]1NC(=O)c1ccccc1 | 101% (inactive) | 91.8% (inactive) | 106% (inactive) | 102% (inactive) | 101% (inactive) | 60.9 | 233% (inactive) | -7.7% (inactive) | 104% (inactive) | -6% (inactive) | -16.1% (inactive) | -9.38% (inactive) | 102% (inactive) | -0.28 (inactive) | 12% (inactive) | -13.1% (inactive)
5 | CCOC(=O)c1ccccc1NC(=O)c1ccc(F)cc1 | 101% (inactive) | 108% (inactive) | 103% (inactive) | 92.3% (inactive) | 91.8% (inactive) | 60.4 | 102% (inactive) | 10.9% (inactive) | 100% (inactive) | 3% (inactive) | 6.01% (inactive) | -5.23% (inactive) | 98.8% (inactive) | 0.37 (inactive) | 13% (inactive) | -13.1% (inactive)
6 | CCN(Cc1ccncc1)Cc1nc(Cc2ccccc2Cl)no1 | 95.8% (inactive) | 98.9% (inactive) | 102% (inactive) | 95.4% (inactive) | 94.2% (inactive) | 53.4 | 164% (inactive) | -12.4% (inactive) | 111% (inactive) | 2% (inactive) | 8.49% (inactive) | 2.76% (inactive) | 101% (inactive) | 0.25 (inactive) | 7% (inactive) | -27.6% (inactive)
7 | CC(C)Cc1cc(C(=O)N2CCC(N3CCC(C(=O)N4CCCC4)CC3)CC2)n[nH]1 | 100% (inactive) | 89.7% (inactive) | 109% (inactive) | 96.4% (inactive) | 102% (inactive) | 47.5 | 191% (inactive) | -2.11% (inactive) | 102% (inactive) | -3% (inactive) | 3.03% (inactive) | 1.07% (inactive) | 107% (inactive) | -0.16 (inactive) | 3% (inactive) | -27.6% (inactive)
8 | CC(COc1ccccc1)NC(C)C(O)c1ccc(O)cc1 (stereo not given) | 104% (inactive) | 101% (inactive) | 111% (inactive) | 103% (inactive) | 108% (inactive) | 55.7 | 203% (inactive) | -496% (inactive) | 107% (inactive) | -1% (inactive) | 37.9% (inactive) | -3.92% (inactive) | 100% (inactive) | -0.05 (inactive) | 9% (inactive) | -19.6% (inactive)
9 | O=C(/C=C/c1ccco1)N1CCN(c2ccccc2)CC1 | 103% (inactive) | 90.8% (inactive) | 107% (inactive) | 86.3% (inactive) | 92.7% (inactive) | 56.2 | 210% (inactive) | 8.15% (inactive) | 89% (inactive) | 1% (inactive) | 6.32% (inactive) | 5.81% (inactive) | 101% (inactive) | -0.09 (inactive) | 5% (inactive) | -19.6% (inactive)
10 | COc1ccc(OC)c(-n2c(Cn3c(-c4ccccn4)nc4ccccc43)n[nH]c2=S)c1 | 98.5% (inactive) | 101% (inactive) | 93% (inactive) | 90.3% (inactive) | 91.8% (inactive) | 62.6 | 144% (inactive) | 7.22% (inactive) | 97.4% (inactive) | 1% (inactive) | 6.75% (inactive) | -0.2% (inactive) | 105% (inactive) | 0.44 (active) | -8% (inactive) | -9.89% (inactive)
11 | CNCCC=C1c2ccccc2CCc2ccccc21 | 100% (inactive) | 98.9% (inactive) | 110% (inactive) | 97.4% (inactive) | 102% (inactive) | 49.9 | 151% (inactive) | 21.2% (inactive) | 110% (inactive) | 0% (inactive) | -0.2% (inactive) | 4.21% (inactive) | 100% (inactive) | -0.12 (inactive) | 11% (inactive) | -13.1% (inactive)
12 | CC(NC(=O)c1ccc(OC2CCN(Cc3ccccn3)CC2)cc1)c1ccccc1 (stereo not given) | 106% (inactive) | 102% (inactive) | 105% (inactive) | 99.4% (inactive) | 100% (inactive) | 59.3 | 110% (inactive) | 14.7% (inactive) | 93.3% (inactive) | -2% (inactive) | 32.2% (inactive) | -10.2% (inactive) | 102% (inactive) | -0.31 (inactive) | 6% (inactive) | 0% (inactive)
13 | CC(=O)OCC(=O)C1=CCC2C3CCC4=CC(=O)C=CC4(C)C3(F)C(OC(C)=O)CC12C (stereo not given) | 99.8% (inactive) | 101% (inactive) | 106% (inactive) | 84.3% (inactive) | 105% (inactive) | 59 | 180% (inactive) | 6.29% (inactive) | 87.6% (inactive) | 7% (inactive) | -3.56% (inactive) | 6.47% (inactive) | 96.2% (inactive) | 0.18 (inactive) | 9% (inactive) | -11.5% (inactive)
14 | CC1(C)Cc2ccccc2C(C(Cc2ccccc2)C(N)=O)=N1 (stereo not given) | 100% (inactive) | 99.9% (inactive) | 106% (inactive) | 89.3% (inactive) | 92.7% (inactive) | 51 | 132% (inactive) | 24% (inactive) | 116% (inactive) | 3% (inactive) | -4.92% (inactive) | 6.35% (inactive) | 101% (inactive) | 0.44 (active) | 9% (inactive) | -5.05% (inactive)
15 | CN(Cc1ccccc1)CC(O)COc1ccc(CNCc2cccnc2)cc1 (stereo not given) | 101% (inactive) | 102% (inactive) | 103% (inactive) | 91.3% (inactive) | 100% (inactive) | 56.7 | 211% (inactive) | -1.17% (inactive) | 93.8% (inactive) | -6% (inactive) | -7.34% (inactive) | 2.19% (inactive) | 105% (inactive) | -0.16 (inactive) | 9% (inactive) | 24% (inactive)
16 | CN1CCC(OC(c2ccccc2)c2ccccc2)CC1 | 104% (inactive) | 105% (inactive) | 104% (inactive) | 105% (inactive) | 104% (inactive) | 66.3 | 186% (inactive) | 7.22% (inactive) | 95.8% (inactive) | 3% (inactive) | -2.62% (inactive) | 1.48% (inactive) | 102% (inactive) | 0.03 (inactive) | 9% (inactive) | 4.64% (inactive)
17 | CC(C)OC(=O)CC1C(=O)NCCN1C(=S)NC(=O)c1cccs1 (stereo not given) | 98.1% (inactive) | 86.7% (inactive) | 107% (inactive) | 98.4% (inactive) | 107% (inactive) | 63.2 | 190% (inactive) | 10% (inactive) | 87.2% (inactive) | -2% (inactive) | -4.49% (inactive) | 2.24% (inactive) | 104% (inactive) | -0.2 (inactive) | 8% (inactive) | 0% (inactive)
18 | CCOC(=O)NN1C(=O)c2ccccc2NC1c1ccc(OC)c(OC)c1 (stereo not given) | 95.1% (inactive) | 103% (inactive) | 95.9% (inactive) | 103% (inactive) | 99.6% (inactive) | 64.4 | 121% (inactive) | 7.22% (inactive) | 99.5% (inactive) | 2% (inactive) | -4.55% (inactive) | -6.37% (inactive) | 102% (inactive) | -0.05 (inactive) | 14% (inactive) | 46.6% (inactive)
19 | CCOC(=O)C1(CCCc2ccccc2)CCN(C2CCN(C(C)=O)CC2)CC1 | 97.1% (inactive) | 101% (inactive) | 99.8% (inactive) | 92.3% (inactive) | 92.4% (inactive) | 52 | 138% (inactive) | -12.4% (inactive) | 103% (inactive) | 9% (inactive) | 12.5% (inactive) | -6.58% (inactive) | 109% (inactive) | 0.37 (inactive) | 9% (inactive) | -13.1% (inactive)
20 | C[N+]12CCC(CC1)C(OC(=O)C(O)(c1ccccc1)c1ccccc1)C2 (stereo not given) | 96.8% (inactive) | 96.9% (inactive) | 99.8% (inactive) | 100% (inactive) | 95.8% (inactive) | 60.6 | 211% (inactive) | 2.56% (inactive) | 104% (inactive) | -2% (inactive) | -2.25% (inactive) | 2.36% (inactive) | 102% (inactive) | -0.35 (inactive) | 10% (inactive) | -21.2% (inactive)
